One may read the inhibition as the relative decrease from the control value, in per cent.

In assay [1] the target is Mitogen-activated protein kinase 3 (Homo sapiens) (UniProt P27361). The settings on record: at 1 µM.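 Also: values are mean percent inhibition of MAPK3.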
The target of assay [2] is SRSF protein kinase 3 (Homo sapiens) (UniProt Q9UPE1). Particulars: at 0.1 µM.
For assay [3] the target is unchanged. The settings on record: at 1 µM.
Assay [4] deals with Mitogen-activated protein kinase 14 (Homo sapiens) (UniProt Q16539). Particulars: at 0.1 µM.
Mitogen-activated protein kinase 14 (Homo sapiens), sequence (Q16539 whole entry): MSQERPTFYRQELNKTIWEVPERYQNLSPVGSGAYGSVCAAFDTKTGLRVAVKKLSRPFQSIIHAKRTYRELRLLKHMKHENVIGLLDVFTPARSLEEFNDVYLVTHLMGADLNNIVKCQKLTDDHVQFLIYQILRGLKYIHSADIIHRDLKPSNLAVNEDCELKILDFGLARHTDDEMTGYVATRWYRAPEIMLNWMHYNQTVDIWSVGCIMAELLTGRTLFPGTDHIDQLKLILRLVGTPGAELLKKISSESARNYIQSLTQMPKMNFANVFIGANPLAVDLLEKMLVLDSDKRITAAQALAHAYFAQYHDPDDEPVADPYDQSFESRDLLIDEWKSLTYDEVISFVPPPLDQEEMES
The target is the same in assay [5]. Particulars: at 1 µM.
The target of assay [6] is Mitogen-activated protein kinase 11 (Homo sapiens) (UniProt Q15759). Particulars: at 0.1 µM.
Mitogen-activated protein kinase 11 (Homo sapiens), sequence (Q15759 whole entry): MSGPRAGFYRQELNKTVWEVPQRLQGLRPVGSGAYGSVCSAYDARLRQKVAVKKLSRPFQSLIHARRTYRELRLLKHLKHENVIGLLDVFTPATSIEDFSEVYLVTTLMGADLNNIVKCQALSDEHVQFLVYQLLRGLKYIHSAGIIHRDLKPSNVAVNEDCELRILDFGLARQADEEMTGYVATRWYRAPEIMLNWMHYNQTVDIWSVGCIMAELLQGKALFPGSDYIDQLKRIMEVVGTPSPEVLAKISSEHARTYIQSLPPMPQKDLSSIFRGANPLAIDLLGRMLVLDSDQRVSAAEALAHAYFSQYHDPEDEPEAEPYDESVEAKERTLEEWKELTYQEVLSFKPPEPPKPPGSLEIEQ
For assay [7] the target is unchanged. Particulars: at 1 µM.
Assay [8] addresses T1, Mitogen-activated protein kinase 13 (Homo sapiens) (UniProt O15264).
T1 sequence (whole entry): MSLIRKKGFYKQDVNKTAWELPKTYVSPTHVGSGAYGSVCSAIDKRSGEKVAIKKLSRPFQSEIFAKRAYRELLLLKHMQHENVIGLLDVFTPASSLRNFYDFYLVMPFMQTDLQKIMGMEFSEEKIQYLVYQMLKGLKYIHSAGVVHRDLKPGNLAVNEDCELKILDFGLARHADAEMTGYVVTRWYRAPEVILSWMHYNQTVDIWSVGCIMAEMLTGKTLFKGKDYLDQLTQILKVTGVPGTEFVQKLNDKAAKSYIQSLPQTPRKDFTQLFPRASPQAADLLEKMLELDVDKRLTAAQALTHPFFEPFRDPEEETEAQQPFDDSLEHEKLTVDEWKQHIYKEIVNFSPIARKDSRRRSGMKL
The settings on record: at 0.1 µM.

The target in assay [9] is T1, Mitogen-activated protein kinase 13 (Homo sapiens). Particulars: at 1 µM.
For assay [10], the target named is T2, Mitogen-activated protein kinase 12 (Homo sapiens) (UniProt P53778).
T2 sequence (whole entry): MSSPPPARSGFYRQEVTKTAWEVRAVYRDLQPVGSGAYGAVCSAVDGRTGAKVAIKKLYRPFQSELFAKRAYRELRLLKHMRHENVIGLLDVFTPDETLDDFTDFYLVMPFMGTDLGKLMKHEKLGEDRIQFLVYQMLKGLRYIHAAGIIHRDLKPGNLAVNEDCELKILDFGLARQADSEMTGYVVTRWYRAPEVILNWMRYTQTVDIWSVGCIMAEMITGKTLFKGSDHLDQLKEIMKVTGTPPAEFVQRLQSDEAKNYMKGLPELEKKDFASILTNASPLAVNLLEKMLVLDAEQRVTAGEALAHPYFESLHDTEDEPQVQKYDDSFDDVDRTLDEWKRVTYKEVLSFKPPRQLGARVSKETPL
Particulars: at 0.1 µM.

Assay [11] deals with T2, Mitogen-activated protein kinase 12 (Homo sapiens). The settings on record: at 1 µM.
For assay [12], the target named is SRSF protein kinase 1 (Homo sapiens) (UniProt Q96SB4). The settings on record: at 0.1 µM.
SRSF protein kinase 1 (Homo sapiens), sequence (Q96SB4 whole entry): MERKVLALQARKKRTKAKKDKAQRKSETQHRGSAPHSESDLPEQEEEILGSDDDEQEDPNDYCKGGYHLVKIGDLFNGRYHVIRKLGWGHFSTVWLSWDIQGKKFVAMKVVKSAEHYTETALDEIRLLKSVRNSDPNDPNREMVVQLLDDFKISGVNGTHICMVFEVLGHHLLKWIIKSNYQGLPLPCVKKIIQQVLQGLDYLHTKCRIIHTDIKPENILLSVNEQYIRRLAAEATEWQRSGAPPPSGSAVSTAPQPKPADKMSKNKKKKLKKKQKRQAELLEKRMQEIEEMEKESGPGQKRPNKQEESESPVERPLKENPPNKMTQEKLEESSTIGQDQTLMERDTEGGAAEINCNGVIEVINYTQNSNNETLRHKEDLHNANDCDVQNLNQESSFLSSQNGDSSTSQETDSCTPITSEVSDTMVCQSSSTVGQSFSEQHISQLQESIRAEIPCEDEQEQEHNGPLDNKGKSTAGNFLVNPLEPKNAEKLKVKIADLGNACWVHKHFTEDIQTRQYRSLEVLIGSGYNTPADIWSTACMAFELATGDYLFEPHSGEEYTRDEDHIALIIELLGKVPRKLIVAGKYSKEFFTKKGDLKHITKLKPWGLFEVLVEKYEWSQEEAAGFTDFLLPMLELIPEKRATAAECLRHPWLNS
The target is the same in assay [13]. Particulars: at 1 µM.
In assay [14] the target is Phosphatidylinositol 4,5-bisphosphate 3-kinase catalytic subunit alpha isoform (Homo sapiens) (UniProt P42336). Particulars: at 0.1 µM.
Phosphatidylinositol 4,5-bisphosphate 3-kinase catalytic subunit alpha isoform (Homo sapiens), sequence (P42336 whole entry, canonical isoform): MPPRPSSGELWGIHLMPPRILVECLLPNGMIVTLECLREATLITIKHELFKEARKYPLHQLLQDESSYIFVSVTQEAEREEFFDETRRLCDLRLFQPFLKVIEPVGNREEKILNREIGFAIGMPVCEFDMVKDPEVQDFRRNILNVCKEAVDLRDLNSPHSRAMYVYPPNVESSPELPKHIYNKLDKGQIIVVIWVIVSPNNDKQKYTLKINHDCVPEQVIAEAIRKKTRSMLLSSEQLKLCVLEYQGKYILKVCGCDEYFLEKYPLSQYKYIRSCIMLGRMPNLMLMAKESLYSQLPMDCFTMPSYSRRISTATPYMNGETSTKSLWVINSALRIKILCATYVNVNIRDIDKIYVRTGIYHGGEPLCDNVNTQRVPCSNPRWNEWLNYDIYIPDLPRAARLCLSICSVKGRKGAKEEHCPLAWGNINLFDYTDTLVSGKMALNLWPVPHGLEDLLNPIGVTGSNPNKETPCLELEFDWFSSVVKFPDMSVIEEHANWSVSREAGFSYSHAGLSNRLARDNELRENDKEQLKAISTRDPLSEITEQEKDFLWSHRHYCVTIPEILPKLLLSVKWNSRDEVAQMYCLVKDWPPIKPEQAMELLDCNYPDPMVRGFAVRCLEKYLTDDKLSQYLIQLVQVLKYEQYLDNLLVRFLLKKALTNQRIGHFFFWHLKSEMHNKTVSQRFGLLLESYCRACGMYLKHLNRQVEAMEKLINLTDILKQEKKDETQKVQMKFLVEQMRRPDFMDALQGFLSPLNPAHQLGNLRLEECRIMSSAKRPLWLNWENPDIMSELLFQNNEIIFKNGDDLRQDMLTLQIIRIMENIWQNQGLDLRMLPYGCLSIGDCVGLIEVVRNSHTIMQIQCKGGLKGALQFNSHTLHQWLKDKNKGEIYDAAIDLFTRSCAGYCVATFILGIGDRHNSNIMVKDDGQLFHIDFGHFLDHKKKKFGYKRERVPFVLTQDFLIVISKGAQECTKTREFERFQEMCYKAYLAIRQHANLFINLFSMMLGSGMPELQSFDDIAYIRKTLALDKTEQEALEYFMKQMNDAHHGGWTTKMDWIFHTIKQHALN
Assay [15] shares this target. The settings on record: at 1 µM.
The target in assay [16] is T3, Phosphatidylinositol 4,5-bisphosphate 3-kinase catalytic subunit delta isoform (Homo sapiens) (UniProt O00329).
T3 sequence (whole entry): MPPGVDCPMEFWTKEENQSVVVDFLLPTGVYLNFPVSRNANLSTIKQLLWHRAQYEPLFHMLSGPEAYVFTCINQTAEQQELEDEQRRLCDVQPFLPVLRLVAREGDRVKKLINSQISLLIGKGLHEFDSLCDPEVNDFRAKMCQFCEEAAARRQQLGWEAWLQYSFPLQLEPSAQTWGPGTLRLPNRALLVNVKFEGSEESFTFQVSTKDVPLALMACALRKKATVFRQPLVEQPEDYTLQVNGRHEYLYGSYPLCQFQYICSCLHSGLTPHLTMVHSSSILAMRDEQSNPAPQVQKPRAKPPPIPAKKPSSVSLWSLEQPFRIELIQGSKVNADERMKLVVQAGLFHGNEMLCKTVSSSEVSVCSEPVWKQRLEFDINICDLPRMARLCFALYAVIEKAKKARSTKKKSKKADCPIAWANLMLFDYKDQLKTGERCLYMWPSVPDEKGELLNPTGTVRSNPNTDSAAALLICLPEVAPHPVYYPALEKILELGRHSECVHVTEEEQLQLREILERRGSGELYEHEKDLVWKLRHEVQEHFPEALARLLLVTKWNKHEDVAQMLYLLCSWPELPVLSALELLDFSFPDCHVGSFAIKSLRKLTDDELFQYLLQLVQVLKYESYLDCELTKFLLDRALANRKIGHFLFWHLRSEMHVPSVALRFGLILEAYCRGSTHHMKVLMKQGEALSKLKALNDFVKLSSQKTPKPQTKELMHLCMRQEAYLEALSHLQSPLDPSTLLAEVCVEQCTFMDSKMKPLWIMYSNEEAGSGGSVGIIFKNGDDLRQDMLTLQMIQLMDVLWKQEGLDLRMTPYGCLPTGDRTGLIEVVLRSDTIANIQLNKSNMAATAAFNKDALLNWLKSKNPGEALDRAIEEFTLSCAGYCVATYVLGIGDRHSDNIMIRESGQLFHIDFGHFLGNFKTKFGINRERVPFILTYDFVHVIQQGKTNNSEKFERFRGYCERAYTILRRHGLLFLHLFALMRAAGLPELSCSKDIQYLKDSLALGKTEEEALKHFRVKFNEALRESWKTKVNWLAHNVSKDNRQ
The settings on record: at 0.1 µM.

The target in assay [17] is T3, Phosphatidylinositol 4,5-bisphosphate 3-kinase catalytic subunit delta isoform (Homo sapiens). The settings on record: at 1 µM.
The target in assay [18] is Phosphatidylinositol 4-kinase beta (Homo sapiens) (UniProt Q9UBF8). Particulars: at 0.1 µM.
Phosphatidylinositol 4-kinase beta (Homo sapiens), sequence (Q9UBF8 2-816 limits assumed): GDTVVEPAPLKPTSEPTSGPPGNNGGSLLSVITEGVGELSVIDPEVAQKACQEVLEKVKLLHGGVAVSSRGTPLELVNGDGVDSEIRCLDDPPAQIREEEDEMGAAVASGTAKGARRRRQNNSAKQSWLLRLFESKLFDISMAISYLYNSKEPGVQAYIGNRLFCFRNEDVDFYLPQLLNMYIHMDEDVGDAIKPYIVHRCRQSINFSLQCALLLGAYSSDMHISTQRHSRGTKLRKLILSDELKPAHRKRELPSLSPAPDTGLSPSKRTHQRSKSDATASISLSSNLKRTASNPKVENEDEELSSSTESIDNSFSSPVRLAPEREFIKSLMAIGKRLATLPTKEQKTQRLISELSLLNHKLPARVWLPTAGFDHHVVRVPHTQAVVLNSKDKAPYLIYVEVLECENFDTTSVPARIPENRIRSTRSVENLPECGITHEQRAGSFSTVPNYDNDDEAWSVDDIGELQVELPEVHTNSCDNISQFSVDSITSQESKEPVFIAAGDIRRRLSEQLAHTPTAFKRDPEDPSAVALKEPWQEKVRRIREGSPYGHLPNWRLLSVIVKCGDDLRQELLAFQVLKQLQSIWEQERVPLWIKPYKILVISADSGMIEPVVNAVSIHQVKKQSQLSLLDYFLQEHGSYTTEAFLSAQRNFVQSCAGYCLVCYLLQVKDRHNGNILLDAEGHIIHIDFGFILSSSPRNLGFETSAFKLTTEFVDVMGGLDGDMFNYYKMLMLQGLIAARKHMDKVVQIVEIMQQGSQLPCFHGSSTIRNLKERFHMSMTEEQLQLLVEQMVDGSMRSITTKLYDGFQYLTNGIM
Assay [19] shares this target. Particulars: at 1 µM.
The target of assay [20] is Sphingosine kinase 1 (Homo sapiens) (UniProt Q9NYA1). Particulars: at 0.1 µM.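 Also: mean percent inhibition of SPHK1 activity, measured within the GSK PKIS screening panel.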
Sphingosine kinase 1 (Homo sapiens), sequence (Q9NYA1 whole entry): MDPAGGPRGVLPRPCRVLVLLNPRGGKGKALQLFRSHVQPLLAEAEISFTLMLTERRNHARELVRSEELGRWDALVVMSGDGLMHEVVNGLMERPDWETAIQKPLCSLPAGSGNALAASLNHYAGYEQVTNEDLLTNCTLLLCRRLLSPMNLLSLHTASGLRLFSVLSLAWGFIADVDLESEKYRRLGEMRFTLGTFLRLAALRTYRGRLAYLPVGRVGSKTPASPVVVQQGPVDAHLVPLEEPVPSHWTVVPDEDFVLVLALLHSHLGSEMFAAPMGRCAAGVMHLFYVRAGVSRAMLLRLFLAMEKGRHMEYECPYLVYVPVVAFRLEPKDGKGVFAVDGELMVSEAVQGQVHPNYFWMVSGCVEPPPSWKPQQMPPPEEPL

SRSF protein kinase 3 (Homo sapiens), sequence (Q9UPE1 whole entry): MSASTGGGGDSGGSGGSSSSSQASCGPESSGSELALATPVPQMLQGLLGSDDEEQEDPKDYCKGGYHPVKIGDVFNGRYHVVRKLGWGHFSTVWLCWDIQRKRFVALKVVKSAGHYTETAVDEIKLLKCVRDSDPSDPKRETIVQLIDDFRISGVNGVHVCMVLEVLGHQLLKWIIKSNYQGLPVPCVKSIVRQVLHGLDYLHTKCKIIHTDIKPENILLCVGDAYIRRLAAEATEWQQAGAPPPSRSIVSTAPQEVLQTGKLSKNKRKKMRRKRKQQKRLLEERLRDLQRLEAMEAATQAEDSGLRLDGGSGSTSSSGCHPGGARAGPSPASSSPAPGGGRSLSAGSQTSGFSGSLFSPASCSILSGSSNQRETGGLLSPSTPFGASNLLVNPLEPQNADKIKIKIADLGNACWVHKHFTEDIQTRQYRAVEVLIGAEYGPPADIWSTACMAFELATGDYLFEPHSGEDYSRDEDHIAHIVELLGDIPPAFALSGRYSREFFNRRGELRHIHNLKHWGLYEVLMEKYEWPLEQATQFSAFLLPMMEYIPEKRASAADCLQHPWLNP
Mitogen-activated protein kinase 3 (Homo sapiens), sequence (P27361 whole entry): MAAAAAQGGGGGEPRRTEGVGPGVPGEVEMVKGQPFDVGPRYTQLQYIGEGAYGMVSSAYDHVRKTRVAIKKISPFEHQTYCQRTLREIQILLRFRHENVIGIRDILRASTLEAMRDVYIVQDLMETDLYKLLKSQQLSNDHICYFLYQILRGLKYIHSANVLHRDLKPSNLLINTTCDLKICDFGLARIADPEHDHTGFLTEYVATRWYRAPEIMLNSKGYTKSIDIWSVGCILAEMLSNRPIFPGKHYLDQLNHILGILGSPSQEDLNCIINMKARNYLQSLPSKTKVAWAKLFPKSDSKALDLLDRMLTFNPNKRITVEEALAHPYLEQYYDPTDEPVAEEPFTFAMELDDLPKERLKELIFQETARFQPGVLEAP

`Cc1ccc2c(-c3ccnc(Nc4cccc(C(F)(F)F)c4)n3)c(-c3ccccc3)nn2n1`: the inhibition in assay [1] was 8.27%; in [2], 0.34%; in assay [3] it was -0.19%; in [4], 37.5%; in assay [5], 73.5%; in assay [6] it was 6.89%. The inhibition in [7] was 45.1%; in [8], 4.66%; in assay [9] it was 6.13%; in [10], 3.8%; in assay [11], 5.59%; in [12], -3.32%. Besides, the inhibition in assay [13] is -2.03%; in [14], 3.95%; in [15], 5.13%; in assay [16], 0.26%; in [17], 2%; in assay [18] it was 0.44%. Further, the results for the inhibition in assay [19] and in [20] were -2.31% and 0.67%, respectively.
With `CN(C)C(=O)O[C@@H]1CN[C@@H](C#Cc2cc3ncnc(Nc4ccc(OCc5cccc(F)c5)c(Cl)c4)c3s2)C1`, the inhibition is 1.36% in [1]; -1.41% in assay [2]; -1.97% in assay [3]; 5.64% in [4]; 2.87% in [5]; 3.3% in assay [6]. For the same molecule, the inhibition in assay [7] is 6.17%; in [8] it was 1.12%; in assay [9] it was 1.11%; in assay [10], 0.57%; in assay [11] it was 1.28%; in assay [12] it was -1.65%. Also, the inhibition is -5.46% in assay [13]; 0.17% in assay [14]; 29% in assay [15]; 3.66% in assay [16]; 20.8% in assay [17]; -2.99% in assay [18]. The inhibition is -0.33% in [19] and 0.88% in assay [20].
As for `NS(=O)(=O)c1cccc(-c2cc3ccncc3cc2OCc2ccccc2)c1`, the inhibition is 4.26% in assay [1]; -0.37% in [2]; -1.61% in [3]; 2.47% in [4]; 8.87% in [5]; 3.17% in [6]. Further, the inhibition was 5.6% in [7]; -1.11% in [8]; 5.95% in assay [9]; 0.96% in assay [10]; 3.69% in assay [11]; -1.98% in assay [12]. Besides, the inhibition in assay [13] was -2.89%; in assay [14], 4.56%; in assay [15], 6.5%; in assay [16], 2.08%; in assay [17], 5.47%; in [18], -1.89%. The inhibition in assay [19] is -5.37%; in assay [20], 0.1%.
For `CN(C)c1cc2c(Nc3ccc4c(cnn4Cc4ccccc4)c3)ncnc2cn1`, the inhibition in [1] was -0.93%; in [2] it was -1.42%; in assay [3], -0.9%; in assay [4] it was 5.84%; in assay [5], 8.31%; in assay [6] it was 2.35%. In addition, the inhibition in assay [7] was 4.06%; in assay [8], 0.05%; in assay [9], 2.47%; in assay [10], 1.3%; in assay [11], 1.89%; in assay [12], -2.31%. Further, the inhibition is -3.59% in assay [13]; 1.32% in [14]; 1.28% in assay [15]; 0.82% in [16]; 3.28% in [17]; -1.83% in assay [18]. For the same molecule, the inhibition is 7.07% in assay [19] and 0.08% in assay [20].
As for `NC(=O)c1cccc(Nc2nccc(Nc3cccc(F)c3)n2)c1`, the inhibition was 1.21% in [1]; -1.02% in [2]; -0.91% in [3]; 2.29% in assay [4]; 2.5% in assay [5]; 0.85% in assay [6]. The inhibition in assay [7] was 1.67%; in [8], -0.02%; in [9] it was 0.02%; in assay [10], 1.16%; in assay [11], 1.35%; in [12], -2.36%. For the same molecule, the inhibition in assay [13] is -1.96%; in [14], -0.28%; in assay [15], 1.22%; in assay [16], -1.45%; in assay [17], -4.65%; in assay [18] it was 3.27%. For the same molecule, the figures for the inhibition in [19] and in assay [20] were 1.27% and 0.35%, respectively.
Turning to `CC(C)c1ccc(Nc2nccc(-c3cnn4ncccc34)n2)cc1`, the inhibition was 3% in assay [1]; -1.04% in assay [2]; 0.7% in assay [3]; -1.86% in assay [4]; 28.2% in [5]; 2.54% in assay [6]. Moreover, the inhibition was 5.44% in [7]; 1.62% in [8]; 5.42% in assay [9]; -0.84% in assay [10]; 4.14% in assay [11]; -1.68% in [12]. For the same molecule, the inhibition was -0.8% in [13]; 1.41% in assay [14]; 4.52% in assay [15]; 2.45% in assay [16]; 6.78% in assay [17]; 2.86% in assay [18]. Moreover, the figures for the inhibition in [19] and in [20] were 3.34% and 4.11%, respectively.
As for `Oc1cccc(-c2nc(-c3ccccc3)[nH]c2-c2ccncc2)c1`, the inhibition amounted to 5.5% in [1]; 1.08% in assay [2]; 12.3% in [3]; 34.9% in assay [4]; 71.1% in assay [5]; 10.7% in assay [6]. Also, the inhibition is 47.7% in [7]; 1.41% in assay [8]; 3.86% in assay [9]; -0.21% in [10]; 1.56% in [11]; -1.52% in [12]. Moreover, the inhibition in assay [13] is 0.98%; in assay [14], 2.99%; in assay [15], 2.95%; in [16], 2.01%; in assay [17], 1.67%; in assay [18], -5.44%. In addition, the inhibition in assay [19] is -3.49%; in assay [20], 1.87%.

Values taken from ChEMBL document CHEMBL1961873, “Compounds: GSK PKIS; Assays: Nanosyn kinase panel” (2012).
